Bioassay records as filed in PubChem BioAssay.
Hits are enriched below; roughly 4% of the tested compounds scored in any of these assays.
Mtb bLac sens: beta-lactam sensitization of Mtb H37Rv | M. tuberculosis H37Rv growth with meropenem, percent inhibition | AID 434955 | inhibition, % at 25 µM | 0.27% of 330,000 active; call rule not given here;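 further: growth measured after seven days incubation then overnight dye step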
RecA splice inh: blocks M. tuberculosis RecA intein splicing | P9WHJ3 | cell-free RecA intein splicing, fluorescence | inhibition, % (test concentration not listed) | 0.75% of 290,000 active | AID 2221; in the data active means inhibition above about 30%; inconclusive means no clear call, values can overlap the other calls
Mtb UGM inh: inhibitors of M. tuberculosis UDP-galactopyranose mutase. P9WIQ1. purified UGM, fluorescence polarization probe displacement. inhibition, % at 10 µM. 0.06% of 320,000 active. AID 504406; in the data active means inhibition above about 10%, passing the limit was not always enough; inconclusive means no clear call, values can overlap the other calls
Target sequence (P9WIQ1 whole entry, looked up): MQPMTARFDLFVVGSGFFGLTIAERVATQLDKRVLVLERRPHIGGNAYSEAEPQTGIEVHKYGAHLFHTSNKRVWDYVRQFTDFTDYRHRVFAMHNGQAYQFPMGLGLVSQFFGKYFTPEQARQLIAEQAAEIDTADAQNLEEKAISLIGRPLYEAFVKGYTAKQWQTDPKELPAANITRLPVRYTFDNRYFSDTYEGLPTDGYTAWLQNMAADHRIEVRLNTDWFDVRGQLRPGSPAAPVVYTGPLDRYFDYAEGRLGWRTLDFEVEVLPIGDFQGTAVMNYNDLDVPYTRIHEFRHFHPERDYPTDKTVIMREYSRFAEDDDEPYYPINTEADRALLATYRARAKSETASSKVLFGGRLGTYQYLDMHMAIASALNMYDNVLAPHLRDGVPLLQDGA
Rv3671c inh: inhibitors of M. tuberculosis serine protease Rv3671c; 0.048% of 320,000 active; AID 2606; inhibition, % at 5.96 µM; P9WHR9; in the data active means inhibition above about 38%;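 further: extracellular domain of Rv3671c used as enzyme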
FBA Mtb inh: inhibitors of M. tuberculosis fructose-bisphosphate aldolase. purified M. tuberculosis FBA, fluorescence read-out. inhibition, % at 1 µM. P9WQA3. 2.3% of 360,000 active; in the data active means inhibition above about 27%
GDH-TPI inh: GDH-TPI coupled enzyme inhibition counter-screen; 1.2% of 360,000 active; GDH-TPI coupled enzyme counterscreen, NADH absorbance; inhibition, % at 4.8 µM; in the data active means inhibition above about 30%
A number is an active result; n = inactive; u = inconclusive; x = not tested or not shown; + = active, no number.

SMILES | Mtb bLac sens | RecA splice inh | Mtb UGM inh | Rv3671c inh | FBA Mtb inh | GDH-TPI inh
Cc1cc(/C=C(/C#N)c2cccc(F)c2)c(C)n1-c1cccnc1 | n | n | n | n | n | 38
CCCCNC(=O)N(O)C1N(/N=C/c2ccco2)C(=S)SC1(C)C (stereo unspecified) | n | x | n | n | n | 43.7
O=c1c(-c2ccc(Br)cc2)coc2c(CN3CCOCC3)c(O)ccc12 | n | n | n | n | n | n
N#Cc1c(N)n(CCNC(=O)c2ccc(Cl)cc2)c2nc3ccccc3nc12 | n | n | n | n | 199 | n
CCOc1ccc(Cl)cc1S(=O)(=O)N1CCC(C(=O)NCc2ccncc2)CC1 | n | n | n | n | n | n
O=C(Nc1ccc2c(c1)OCO2)c1cc(-c2ccc(O)cc2)on1 | n | n | n | n | n | n
COc1cccc(C(=O)Nc2nnc(S(=O)(=O)Nc3cccc(C)c3)s2)c1 | n | n | n | n | n | 37
COc1ccc2nc(NC(=O)c3ccc(NS(=O)(=O)c4cccs4)cc3)sc2c1 | n | n | n | n | n | 40
CCOc1ccc(/C=C(\C)C(=O)c2c(C)cc(C)[nH]c2=O)cc1 | n | n | n | n | n | 46
CCC1=NN2C(=N)/C(=C\c3cccn3-c3c(C)cccc3C)C(=O)N=C2S1 | n | n | n | n | n | 44
Cc1ccc2nc(Cl)c3nnnn3c2c1 | n | 79 | n | n | n | n
O=C(O)CCn1c2ccccc2c2nc3ccccc3nc21 | n | n | n | n | n | 31
c1ccc2c(c1)Nc1cc3ccccc3cc1O2 | x | x | x | x | n | n
O=C(COC(=O)c1ccc(F)cc1)NC1CC1 | n | x | n | n | n | n
CNC(=O)c1cc2ccc(OC)cc2oc1=O | n | n | n | n | + | n
Cc1ccsc1/C=C(\C#N)C(=O)NCc1ccco1 | n | n | n | n | n | 32
O=c1oc(-c2ccccc2)cc(Cl)c1Cl | n | 47 | n | n | n | n
CN(C)c1ccc(C=NCCC2(c3ccccc3)CCOC(C)(C)C2)cc1 (stereo unspecified) | n | n | x | n | n | 55.6
CC(=O)c1ccc(NC(=O)/C(=C\c2cccs2)NC(=O)c2ccco2)cc1 | n | n | n | n | n | 33
CCOC(=O)c1c(-c2ccccc2)oc2ccc(OC(C)C(=O)O)cc12 (stereo unspecified) | n | n | n | n | 164.9 | n
COc1cccc(Nc2nc3cc(C)ccc3cc2C)c1 | x | x | x | x | n | n
CCOC(=O)C1=C(COC(=O)Cc2ccccc2)NC(=O)NC1C (stereo unspecified) | n | n | n | n | n | n
C=CCn1c(=O)/c(=C/c2ccc(Cl)cc2)s/c1=C(\C#N)c1nnc2n1CCCCC2 | x | x | x | x | n | 33
Cc1ccc(NC2=C(Cl)C(=O)OC2OC(=O)c2ccc(C)cc2)cc1 (stereo unspecified) | n | n | n | n | n | n
COC(=O)/C=c1\sc2ncnn2c1=O | n | n | n | n | n | n
SMILES | Mtb bLac sens | RecA splice inh | Mtb UGM inh | Rv3671c inh | FBA Mtb inh | GDH-TPI inh
Cc1cc(OCc2nn[nH]n2)c2c(C)c(CC(=O)O)c(=O)oc2c1 | n | n | n | n | + | n
BrC(/C=N/Nc1nc(N2CCOCC2)nc(N2CCOCC2)n1)=C/c1ccccc1 | n | n | n | n | n | 40.7
CCN(CC)c1ccc(C=Nc2cc(C)ccc2C)c(O)c1 | n | n | n | n | n | 38
COC(=O)C1=CNC=C(C(=O)OC)C1c1ccc(C(=O)OC)cc1 | n | n | n | n | 115 | n
NC(=O)c1nsc(C(=O)N(c2ccc3c(c2)OCCO3)C(C(=O)NCC2CCCO2)c2ccc(F)cc2)c1N (stereo unspecified) | n | n | n | n | n | n
CN(C(=O)c1cnccn1)c1nnc(-c2cnccn2)s1 | n | n | n | n | n | 31.3
COc1ccc(Cl)cc1N1C(=NC(=O)C2CCCO2)SC2CS(=O)(=O)CC21 (stereo unspecified) | n | n | n | n | n | n
COc1ccc(-c2nc(C#N)c(N3CCCCCC3)o2)cc1OC | n | n | n | n | + | 31
CC(C)CNc1oc(-c2ccc(F)cc2)nc1C#N | u | n | n | n | 128 | n
Cc1nccc(-c2sc(-c3cccs3)nc2C)n1 | n | n | n | n | + | n
CC(C)(C(=O)N1CCC1(C)C(=O)NS(=O)(=O)c1cccc(Cl)c1)c1ccccc1 (stereo unspecified) | x | x | x | x | n | n
COC(=O)C(C(=O)OC)=C(/C=C/N(C)C)N(C)C | n | n | n | n | n | 38
Cc1ccccc1S(=O)(=O)c1c(C)cc(-c2ccccc2)[nH]c1=O | n | n | n | n | 76 | n
COc1ccc(-c2coc3cc4oc(=O)c(CC(=O)O)c(C)c4cc23)cc1 | x | n | x | x | n | n
CC(=O)C1=C(O)C(=O)N(c2ccc(S(=O)(=O)Nc3nccs3)cc2)C1c1ccc(F)cc1 (stereo unspecified) | n | n | n | n | n | 32
CC(=O)c1ccc(NC(=O)C2=CC(c3ccco3)=NS(=O)(=O)N2C)cc1 | n | n | n | n | n | 31
O=C(N/N=C/C=C/c1ccc([N+](=O)[O-])cc1)C1COc2ccccc2O1 (stereo unspecified) | n | n | n | n | n | 35
CC(=O)c1sc(Nc2ccccn2)nc1C | n | n | n | n | n | 47
Cc1ccc(/C=N/NC(=O)c2nnn(-c3nonc3N)c2-c2ccc3c(c2)OCO3)s1 | n | n | n | n | n | 47
O=C(Nc1ccc(S(=O)(=O)N2CCOCC2)cc1)c1cc(S(=O)(=O)N2CCOCC2)ccc1Cl | n | n | n | n | n | n
O=c1cc(-c2ccc(O)cc2)oc2c(O)c(O)c(O)c(O)c12 | n | x | n | n | n | 37
CCOC(=O)c1cc2ccc(OC)cc2oc1=O | n | n | n | n | + | 42.5
Cc1ccccc1CCN(C(=O)c1csnn1)C(C(=O)NC1CCCC1)c1ccncc1 (stereo unspecified) | n | n | n | n | n | n
CCOc1cc(/C=C(/C#N)c2nc3ccccc3[nH]2)ccc1OCc1ccc(C(=O)O)o1 | n | n | n | n | n | n
Cc1ccc(-c2nc(Nc3cccc(O)c3)c3ccccc3n2)cc1 | n | n | n | n | n | n
SMILES | Mtb bLac sens | RecA splice inh | Mtb UGM inh | Rv3671c inh | FBA Mtb inh | GDH-TPI inh
CCN(C(=O)COC(=O)C1CCC(C(C)(C)C)CC1)c1c(N)n(Cc2ccccc2)c(=O)[nH]c1=O (stereo unspecified) | x | x | x | x | n | n
NC(=S)NN=Cc1nccc2c(N)cccc12 | x | x | x | x | n | n
O=C(COc1ccc(S(=O)(=O)N2CCOCC2)cc1Cl)NCc1ccc2c(c1)OCO2 | x | x | x | x | n | n
O=C(CCl)c1ccc2c(c1)CCN2C(=O)C1CC1 | n | 60 | n | n | x | x
CC(=O)N1CCc2cc(S(=O)(=O)CCC(=O)Nc3ccc(Cl)cc3F)ccc21 | n | n | n | n | n | n
COc1ccc(-c2cc3nc4n(c(=O)c3s2)CCC4)cc1 | n | n | n | n | + | n
CCOC(=O)c1c(-c2ccc(OC)cc2)oc2ccc(OC(=O)N(C)C)cc12 | n | n | n | n | + | n
COc1ccc(-c2nc(C#N)c(N3CCC(C)CC3)o2)cc1 | n | n | n | n | 115 | n
CCC(C)(C)n1nnnc1C(c1cc2ccc(OC)cc2[nH]c1=O)N1CCCCC1 (stereo unspecified) | n | n | n | n | n | n
